The entries come from a sample that favours hits as a whole.
Tgondii IFNg: T. gondii growth inhibition under IFN-gamma. Toxoplasma gondii growth in IFN-gamma-treated host cells; hits give low values. activity change, negative = inhibition, % (no concentration beside the values). actives 3.8% (n = 69,000); in the data active = activity change below about -70%, passing the limit was not always enough;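 also: host cells are HeLa cells infected with Toxoplasma gondii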
Each line names hits and unclear results; the compound was inactive in the other large screens; ! = not active in a repeat.

CCC(=O)NCc1cccc(-c2ccc(OC)cc2OC)c1	none
Cc1cc(C)cc(C(=O)NCCc2sc(-c3ccc(F)cc3)nc2C)c1	Tgondii IFNg -77
CN1CCN(C(=O)c2ccnc(N3CCC4(CCNCC4)CC3)c2)CC1	none
O=C(Cn1ncc2c(N3CCCCCC3)ncnc21)NCc1ccc2c(c1)OCO2	Tgondii IFNg -97
O=C(Nc1cccc(-n2cccn2)c1)C1CC(=O)N(Cc2ccccc2)C1 (centres undefined)	none
Cc1ccc(-c2cc(-c3ccccc3)nc(-c3ccccc3)c2)cc1	none
CCOC(=O)c1cc(C)nc2c1c(=O)n(Cc1nc(-c3ccc(C)cc3)oc1C)c(=O)n2C	none
C[C@H](CO)N1C[C@H](C)[C@H](CN(C)Cc2ccc(F)cc2)Oc2cc(C#CC(C)(C)O)ccc2S1(=O)=O	none
O=C(c1ccc(F)cc1)N1CCc2c([nH]c3ccccc23)C1c1cccnc1 (centres undefined)	none
CC(C)(C)c1ccc(C(=O)CCCN2CCC(OC(c3ccccc3)c3ccccc3)CC2)cc1	Tgondii IFNg -86
CC(C)(C)NC(=S)N/N=C1/CCCc2occc21	Tgondii IFNg -95
CC1CCN(S(=O)(=O)c2ccc3c(c2)CCC(=O)N3CC(=O)Nc2ccccn2)CC1	none
COc1ccc(NC(=O)c2c(O)c3cccnc3n(-c3ccc(F)cc3)c2=O)cc1F	none
O=C(O)c1ccc2nc(-c3ccccn3)[nH]c2c1	none
Nc1cccc(C(=O)O)c1	none
NC1=NC(=O)S/C1=C\c1ccc(-c2nc3ccccc3s2)o1	none
O=C(C1CCN(c2cncnc2N2CCOCC2)CC1)N1CCC(N2CCCCC2)CC1	none
Cc1ccc(Cl)cc1NC(=O)Cn1ncc2c(N3CCCC3)ncnc21	none
O=C(c1cccc(F)c1)N1CCc2c([nH]c3ccccc23)C1c1cccnc1 (centres undefined)	Tgondii IFNg -96.3
CC(=O)NC(Cc1c[nH]c2ccccc12)C(=O)OCc1cc(C(F)(F)F)cc(C(F)(F)F)c1 (centres undefined)	none
COCc1[nH]n2c(=O)cc(Cn3cccn3)nc2c1-c1ccc(OC)cc1	none
c1ccc2c(c1)COC(c1cnc(N3CCOCC3)nc1)N2 (centres undefined)	none
FC(F)(F)c1ccc(-c2nnc3ccc(N4CCCCC4)nn23)cc1	Tgondii IFNg -109
CCCn1cnnc1CNC1CCc2ccc(OC)cc2C1 (centres undefined)	none
CNS(=O)(=O)c1ccc(CN2CCCC(CCc3ccc(F)cc3)C2)cc1 (centres undefined)	none
Cc1ccc(C2(O)CCN(C(=O)c3ccccc3NC(=O)C(C)C)CC2)nc1	none
O=C(c1ccsc1)N1Cc2nccn2CC(CN2CCCC2)C1 (centres undefined)	none
COc1ccc(-c2nc(N3CCN(c4cccc(C(F)(F)F)c4)CC3)c3ccccc3n2)cc1	none
Cc1cccc(NC(=O)N2CCC(c3nc(C(=O)N(C)C)c(C)o3)CC2)c1	none
CCn1c(C2CCNCC2)nn(CC2CCCS(=O)(=O)C2)c1=O (centres undefined)	none
O=C(c1cccnc1)N1CCc2c([nH]c3ccccc23)C1c1ccc(F)cc1 (centres undefined)	none
COc1ccc(S(=O)(=O)N2CCC(c3nc(C(=O)N4CCOCC4)c(C)o3)CC2)cc1	none
N#Cc1ccc(Cn2nc(-c3nccc4ccccc34)oc2=O)cc1	none
C=CCN1CC2(CCN(Cc3cccnc3)CC2)OCC1=O	none
CCN1c2cc(C)ccc2-n2cccc2C12CCN(S(=O)(=O)c1cc(Cl)ccc1OC)CC2	Tgondii IFNg -106
Cn1cc(-c2cc(-c3ccccc3)nn2-c2ccccc2)c2ccccc21	none
O=C(Cn1c(=O)cc(C(=O)N2CCCCC2)c2ccccc21)Nc1cccc(C(F)(F)F)c1	none
CCn1ncnc1CN1CCN2CCN(C)C(=O)C2C1 (centres undefined)	none
N#Cc1cc2c(ccc3ccccc32)oc1=N	none
NC(=O)[C@H](Cc1ccccc1)N1Cc2ncccc2C1=O	none
CCc1nc(C)c(C(=O)N(C)Cc2ccc3nsnc3c2)o1	none
Cc1ccc(-c2nc(C(=O)NCCN3CCOCC3)c3n2CCCCC3)cc1	none
c1ccc(-c2[nH]ncc2-c2ccnc3ccccc23)nc1	Tgondii IFNg -80.3!
Cc1nc(-c2ccc(F)cc2)sc1CCNC(=O)c1ccc(C(F)(F)F)cc1	none
COc1ccc(-c2[nH]ncc2CN2CCN(C)CC2)cc1	none
N#Cc1cccc(N2CCCC3(C2)CN(c2nncs2)CCO3)c1 (centres undefined)	none
CN1CC(=O)N(c2ccsc2)CC12CCN(C(=O)Nc1ccccc1F)C2 (centres undefined)	Tgondii IFNg -101
OCCn1ccnc1-c1cccc(-c2ccco2)c1	none
CCOCC1CN(CC2CCOCC2)Cc2ncn(C)c21 (centres undefined)	none
CC(C)c1ccc(NC(=O)Cn2c(=O)cc(C(=O)N3CCc4ccccc4C3)c3ccccc32)cc1	none
CC(C)(C)c1csc(=S)n1CCc1ccc(Cl)cc1	Tgondii IFNg -87.4
O=C1C(c2c(O)[nH]c3ccccc23)=Nc2ccccc21	none
CN(Cc1cccc2ncccc12)C(=O)c1cnn(-c2ccc(F)cc2)c1	none
COC(=O)c1cc(C)nc2c1c(=O)n(Cc1nc(-c3cccc(Br)c3)oc1C)c(=O)n2C	none
C[C@]12CCC3c4ccc(OS(=O)(=O)O)cc4CCC3C1CCC2=O (some centres undefined)	none
CCc1ccc(Nc2nc(C(=O)N3CCOCC3)nc3ccccc23)cc1	none
CCOC(=O)c1coc(N2CC[C@@H](N3CCOCC3)[C@H](O)C2)n1	none
Oc1ccc(Cl)cc1C1=NC2(CCNCC2)NC(c2ccccc2O)C1 (centres undefined)	Tgondii IFNg -102
CC1CCCCN1C(=O)c1ccnn1-c1ccc2ccc(-c3ccccc3)cn12 (centres undefined)	Tgondii IFNg -85
c1cncc(OCC2CN(Cc3ccco3)Cc3ccnn3C2)c1 (centres undefined)	none
CN(C)C(=O)NC1CCOC2(CCN(Cc3cccs3)CC2)C1 (centres undefined)	none
Cc1cccc(-c2nc(CCNC(=O)c3ccco3)cs2)c1	none
Cc1nc(-c2ccccc2)sc1CCNC(=O)C(=O)Nc1cccc(Cl)c1	none
C=C1SC(=Nc2ccccc2Cl)N(C(=O)c2sc3ccccc3c2Cl)C1(C)C	none
CC(=O)NC1=NN(C(C)=O)C(C)(c2ccccc2)S1 (centres undefined)	Tgondii IFNg -76.8!
CC(C)Cc1nc(CN(C)Cc2ncc[nH]2)no1	none
COc1ccc(S(=O)(=O)Nc2ccc3c(c2)C(=O)N([C@@H](C)CO)C[C@H](C)[C@@H](CN(C)Cc2ccc(C(F)(F)F)cc2)OCCCC[C@@H](C)O3)cc1	Tgondii IFNg -86
COc1ccc(-c2ccccc2OC(C)C(N)=O)cn1 (centres undefined)	none
Fc1ccc(-c2noc(-c3ccc4c(c3)OCO4)n2)cc1	none
CC(=O)Nc1ccc(C(=O)N(Cc2ccccc2C)C2(C(=O)NCc3ccccc3)CCN(C(C)=O)CC2)cc1	none
COc1ccc(C(=O)NCCc2csc(-c3cccc(F)c3)n2)c(OC)c1	Tgondii IFNg -81
COCC(=O)Nc1ccc2c(c1)OC[C@@H](C)N(C)C[C@@H](C)[C@@H](OC)CN(C)C2=O	none
O=C(c1ccn[nH]1)N1CCCC2(CC(Oc3cccnc3)CO2)C1 (centres undefined)	Tgondii IFNg -94.9
CN(C)CCNC(=O)c1cc2n(n1)CCN(C(=O)CC1CNCCO1)C2 (centres undefined)	none
Cc1nc(C)c(C(=O)N2CCC(C(NC(=O)C(C)(C)C)c3nccs3)CC2)o1 (centres undefined)	none
COc1ccc(C(=O)NCc2cnn(Cc3ccccc3)c2)cc1O	none
